AC50 and activity, negative = inhibition data for 62 compounds are collected here from PubChem BioAssay AID1851 (National Center for Advancing Translational Sciences (NCATS), 2009).

Where “and” joins values, the source holds several entries; their conditions need not be identical. Equal values may be shown once. Screen size: about 16,000 compounds; about 5,800 (36%) were called active. Roughly 23% stayed inconclusive and do not appear here. Some of the results follow. Unmarked numbers belong to inactive results. Calls come from the whole dose curve; as a rule, active = well fitted curve in the direction sought with a large enough effect; inconclusive = small, poorly fitted or top-dose-only effect, or effect the other way; inactive = no such curve, though single readings can be large or run the other way.
% is set by controls: 0 for no effect and ±100 for the full control effect.

This assay deals with Cytochrome P450 2C19 (Homo sapiens) (UniProt P33261). Briefly: Cytochrome panel assay with activity outcomes. Conditions: recombinant CYP, pro-luciferin dealkylation, luminescence, p450-cyp2c19; series mostly up to 57.1 µM.
Cytochrome P450 2C19 (Homo sapiens), sequence (P33261 whole entry, looked up): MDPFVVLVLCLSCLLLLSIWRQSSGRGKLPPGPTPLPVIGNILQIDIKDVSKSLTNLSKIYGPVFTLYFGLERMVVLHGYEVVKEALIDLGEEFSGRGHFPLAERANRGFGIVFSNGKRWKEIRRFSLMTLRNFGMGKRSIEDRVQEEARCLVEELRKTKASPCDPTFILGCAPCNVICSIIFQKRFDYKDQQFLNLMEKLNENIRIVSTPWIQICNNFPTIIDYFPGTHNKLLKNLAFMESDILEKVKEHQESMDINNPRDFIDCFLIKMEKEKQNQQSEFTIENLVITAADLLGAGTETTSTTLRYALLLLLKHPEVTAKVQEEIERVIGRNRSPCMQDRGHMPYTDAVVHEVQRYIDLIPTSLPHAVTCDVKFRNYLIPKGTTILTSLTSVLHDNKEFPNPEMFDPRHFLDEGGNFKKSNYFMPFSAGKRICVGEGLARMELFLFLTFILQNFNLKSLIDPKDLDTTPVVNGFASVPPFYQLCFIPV
Consider `Cc1ccc(S(=O)(=O)CCc2nnc(NC(=O)COc3cccc(C)c3)s2)cc1`, for which the AC50 entry was “inactive”.

Regarding `O=C(N/N=C/c1cccc(F)c1)c1csc2c1CCCC2`, the AC50 is 7.08 µM (active).

Consider `O=C(O)CCCC[C@H]1CCSS1`, for which the AC50 result was “inactive”.

`O=C(O)[C@@H](O)[C@@H](O)[C@@H](O)[C@@H](O)c1nc2ccccc2s1`: the AC50 was 3.16 µM (active).

For the compound `C#CCSc1nnc(-c2sc(-c3ccccc3)nc2C)n1C`, the AC50 was 2.51 µM (active).

Regarding `COc1ccc(-c2nc3cnc(N4CCNCC4)nc3n(Cc3cccs3)c2=O)cc1`, the AC50 entry was “inactive”.

For `O=C(Nc1ccc(F)cc1F)c1cccn1-c1ncc(C(F)(F)F)cc1Cl`, the AC50 was 10 µM (active).

For the compound `CSc1nc2ccccc2cc1/C=C(\C#N)c1cccc(C)c1`, the AC50 was 3.55 µM (active).

As for `Cc1cccc([C@@H]2CN(C)CCc3c2cc(O)c(O)c3Cl)c1`, the AC50 result was “inactive”.

As to `Cc1ncc([N+](=O)[O-])n1CC(C)O` (configuration not stated), the AC50 entry was “inactive”.

`CCCCOC(=O)CCc1c(C)[nH]c(=O)c(C#N)c1C`: the AC50 is 10 µM (active).

Consider `COc1ccccc1NC(=O)Cn1cncc1-c1ccc([N+](=O)[O-])cc1`, for which the AC50 result was “inactive”.

Regarding `CCCCN1CCC(n2c(=O)[nH]c3ccccc32)CC1`, the AC50 entry was “inactive”.

In the case of `CCC(C)N1C(=O)S/C(=C/c2ccc(Sc3nc4ccccc4[nH]3)o2)C1=O` (configuration not stated), the AC50 is 1.12 µM (active).

On to `CC(=O)N1CCC2(CCN(Cc3ccncc3)CC2)CC1`, for which the AC50 entry was “inactive”.

As for `CC(C)N=c1cc2n(-c3ccc(Cl)cc3)c3ccccc3nc-2cc1Nc1ccc(Cl)cc1`, the activity, negative = inhibition is -25.3% [at 25.6 µM].

Turning to `O=C(CCc1ccccc1)NNC(=O)C1CCCCC1`, the AC50 is 25.1 µM (active).

As to `COc1ccc2nc(SCC(=O)Nc3ccc4c(c3)OCCO4)[nH]c2c1`, the AC50 was 10 µM (active).

Turning to `Cc1ccc(NC2c3ncccc3C(=O)N2Cc2ccc(F)cc2)cc1` (configuration not stated), the AC50 was 5.01 µM (active).

In the case of `N#Cc1ccccc1-c1ccc2ncnc(NCCN3CCOCC3)c2c1`, the AC50 result is “inactive”.

For `COC(=O)c1c(-c2ccc3ccccc3c2)csc1NC(=O)Cc1ccc(OC)c(OC)c1`, the AC50 is 1.41 µM (active).

`Cc1ccccc1-c1cc(NCc2ccccc2)ncn1`: the half-maximal activity concentration (AC50) was 3.16 µM (active).

Regarding `Cn1c(=O)c2cc(S(=O)(=O)NCCC(=O)Nc3ccc(Cl)cc3)ccc2n(C)c1=O`, the AC50 result is “inactive”.

On to `Brc1ccc(-c2nnc(-c3ccccc3)c(N3CCSCC3)n2)cc1`, for which the concentration at half-maximal activity (AC50) is 14.1 µM (active).

As for `CC(C)[C@H](NC(=O)OC(C)(C)C)[C@@H](O)CC(=O)OC(C)(C)C`, the activity, negative = inhibition is -17.9% [at 11.4 µM].

As to `Cc1noc(C)c1-c1cc(NCc2ccccc2)ncn1`, the AC50 entry is “inactive”.

For the compound `S=C(Nc1ccc2c(c1)Cc1ccccc1-2)Nc1ccc2c(c1)Cc1ccccc1-2`, the activity, negative = inhibition was -8.36% [at 11.4 µM].

With `O=C(NCc1cccs1)C1CCN(S(=O)(=O)c2cccc3nsnc23)CC1`, the AC50 entry was “inactive”.

As to `O=C(Nc1nnc(SCc2ccc(Cl)cc2Cl)s1)C1COc2ccccc2O1` (configuration not stated), the AC50 was 2.51 µM (active).

On to `N#Cc1nc(-c2cccs2)oc1NCc1ccccc1`, for which the AC50 is 1.58 µM (active).

Regarding `Cc1cccc(C)c1NC(=O)C(NC=O)c1ccccc1Cl` (configuration not stated), the AC50 is 7.94 µM (active).

With `COc1ccc(/C=C/C(=O)Nc2nc(C)cc(C)n2)cc1OC`, the AC50 result was “inactive”.

`COc1ccc(NC(=S)N(CCc2nc3cc(C)c(C)cc3[nH]2)Cc2cccnc2)cc1`: the AC50 was 14.1 µM (active).

On to `COc1cc(/C=C2/C(=N)N3C=CSC3=NC2=O)ccc1OCCCOc1ccccc1C`, for which the AC50 was 7.94 µM (active).

As for `C1CNCCOCCNCCN1`, the AC50 entry is “inactive”.

Turning to `Cc1cccc(Sc2c([N+](=O)[O-])ncn2C)n1`, the AC50 result was “inactive”.

With `CCC(C)NC(=O)c1ccccc1NC(=O)Nc1ccccc1` (configuration not stated), the AC50 is 10 µM (active).

For `CNC(=O)Oc1ccc2c(c1)[C@@]1(C)CCN(C)[C@@H]1N2C`, the AC50 result was “inactive”.

Take `O=C(COC(=O)c1cccnc1Nc1cccc(C(F)(F)F)c1)NCc1ccc2c(c1)OCO2`: the concentration at half-maximal activity (AC50) was 3.55 µM (active).

Consider `CC1=c2c(oc3cc(O)c(Nc4c(C)cc(O)cc4O)c(C)c23)=CC(=O)C1=Nc1c(C)cc(O)cc1O`, for which the AC50 was 3.16 µM (active).

Regarding `CCOc1ccc(NC(=O)C(=O)NCC2CCCN2CC)cc1` (configuration not stated), the AC50 entry was “inactive”.

In the case of `CC(C)(C)NC(=O)Cn1cnc([N+](=O)[O-])n1`, the AC50 entry is “inactive”.

Consider `COC(=O)[C@H]1C[C@@H]1[C@H](NC(=O)c1cc(C)on1)c1ccccc1`, for which the AC50 was 20 µM (active).

`COc1ccc2nc3oc(C(=O)NCc4cccs4)cc3cc2c1`: the AC50 result is “inactive”.

Take `Cc1ccc(-n2nnnc2SCC(=O)NNC(=O)c2ccco2)c(C)c1`: the AC50 result was “inactive”.

Consider `Cc1noc(C)c1C(=O)N1CCC[C@@]2(CCN(C(=O)Nc3ccccc3)C2)C1`, for which the AC50 result was “inactive”.

`COc1ccc(C(=O)CN2CCN(c3ccc(F)cc3)CC2)cc1OC`: the AC50 is 14.1 µM (active).

In the case of `NC(=O)N[C@H]1NC(=O)NC1=O`, the AC50 entry is “inactive”.

Turning to `COc1ccccc1N1CCN(C[C@@H](O)COc2cccc3ccccc23)CC1`, the AC50 was 6.31 µM (active) and 7.94 µM (active) and 1.58 µM (active).

As to `COc1ccc2c(c1OC)C(=O)OC2[C@H]1c2c(cc3c(c2OC)OCO3)CCN1C` (some centres not stated), the AC50 is 2.51 µM (active).

For the compound `COCC(=O)N1CCC2(CCCN(Cc3ccccc3)C2)CC1`, the AC50 entry is “inactive”.

On to `CC1CCCN(C(=O)c2sc3cc([N+](=O)[O-])ccc3c2Cl)C1` (configuration not stated), for which the AC50 was 3.98 µM (active).

As to `CCCCN1CCC(COC(=O)c2cc(Cl)c(N)c3c2OCCO3)CC1`, the AC50 result was “inactive”.

For `COc1ccc(C(F)(F)F)cc1N/C=C\c1nnnn1-c1ccccc1`, the AC50 was 1.12 µM (active).

As to `O=C(NNC(=O)c1cc(-c2ccc(Cl)c(Cl)c2)nc2ccccc12)Nc1ccccc1`, the AC50 was 4.47 µM (active).

As to `CC(C)CCn1nnnc1C(c1ccc(F)cc1)N1CCN(C(=O)c2ccco2)CC1` (configuration not stated), the concentration at half-maximal activity (AC50) was 4.47 µM (active).

In the case of `Cc1cnc(NC(=O)CSc2ccc(Cl)cc2)s1`, the half-maximal activity concentration (AC50) is 2 µM (active).

On to `CCOC(=O)Cc1csc(NC(=O)c2ccc(Cl)nc2)n1`, for which the AC50 was 10 µM (active).

Take `COc1ccc2cc3cc(C(=O)NCCCN4CCOCC4)oc3nc2c1`: the AC50 entry was “inactive”.

Take `Cc1nc2cnc(N3CCOCC3)nc2n(CCC#N)c1=O`: the AC50 result is “inactive”.

For `CCCc1nnc(SCC(=O)N2C(C)CCCC2C)n1CCCOC` (configuration not stated), the AC50 is 28.2 µM (active).

On to `C[C@@H](CCc1ccc(O)cc1)NCCc1ccc(O)c(O)c1`, for which the AC50 result was “inactive”.

One may read the AC50 as the concentration at which the activity in the assay is half-maximal.
